Assay outcomes (PubChem BioAssay)
EBV LMP1 NFkB: Epstein-Barr LMP1 NF-kappaB reporter inhibition | actives 0.69% (n = 350,000) | inhibition, % at 12.5 µM | LMP1-induced NF-kappaB luciferase reporter cells, luminescence; in the data active = inhibition above about 41%;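 note: 0% = neutral control wells and 100% = reference inhibitor control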
697 NFkB inh: lowers PMA/ionomycin-induced NF-kB signal in 697 B cells | 697 B-cell NF-kB luciferase reporter, 16 h | inhibition, % at 4 µM | actives 0.33% (n = 330,000) | AID 435022; in the data active = inhibition above about 35%
Shn3 3UTR inh: Schnurri-3 reporter inhibition in Clone20 osteoblasts. Clone20 osteoblast Shn3 3'UTR firefly luciferase, 24 h. inhibition, % at 12.5 µM. actives 0.52% (n = 360,000);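 active = mean inhibition of at least 75% with every replicate also reaching 75%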;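 note: 0% = median of neutral control wells and 100% = pilot-screen positive control compound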
TRPM1 prom inh: inhibitors of MITF-driven TRPM1 promoter in melanoma cells | SK-MEL-5 TRPM1 promoter luciferase, 24 h | inhibition, % at 12.5 µM | actives 0.83% (n = 330,000) | AID 488899;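 active = mean inhibition across replicates of 60% or more, whatever share of single replicates reaches that level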
Gli-Sufu block: antagonists of Gli-Sufu signaling | Sufu-KO-LIGHT fibroblasts, Gli luciferase reporter luminescence | inhibition, % at 5 µM | actives 0.74% (n = 340,000) | AID 588413;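 active = inhibition above about 55%, limit read from the data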;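 note: 0% = DMSO-treated cells and 100% = wells with medium but no cells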
Jurkat NFkB inh: lowers PMA/ionomycin-induced NF-kB signal in Jurkat cells; PMA/ionomycin-induced NF-kB luciferase reporter, luminescence; inhibition, % at 4 µM; actives 0.53% (n = 330,000); in the data active = inhibition above about 50%
Jurkat NFkB conf: lowers PMA/ionomycin-induced NF-kB signal in Jurkat cells; shares compounds with Jurkat NFkB inh; Jurkat NF-kB luciferase, 16 h; inhibition, % at 4 µM; actives 27% (n = 2,700);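 active = inhibition reaching about 45% at 4 µM in either replicate, limit read from the data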;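 note: plate controls were PMA/ionomycin stimulated DMSO wells for no effect and unstimulated DMSO wells for full effect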
Starred values were filed as active, the others as inactive; u = inconclusive; x = no result shown. A selection: hits, their analogues and other compounds. The true share with any hit is near 2.3%.

SMILES | EBV LMP1 NFkB | 697 NFkB inh | Shn3 3UTR inh | TRPM1 prom inh | Gli-Sufu block | Jurkat NFkB inh | Jurkat NFkB conf
CC(=O)Nc1cccc(NS(=O)(=O)c2cccc3nsnc23)c1 | 8.3 | 1.3 | 1.0 | 1.1 | 14.0 | 0.4 | x
COc1ccc(NC(=O)C(C)NS(=O)(=O)c2ccccc2)cc1Cl (stereo not drawn) | 38.6 | -10.5 | -4.0 | 0.1 | 18.8 | -28.9 | x
COCCn1c(=O)[nH]c(=O)c2cc(C(=O)c3cc(Cl)ccc3O)cnc21 | -7.2 | 13.7 | -17.8 | -5.7 | 0.0 | 9.2 | x
Nc1ncn(C2O[C@H](CO)[C@@H](O)[C@H]2O)c(=O)n1 (stereo partly drawn) | x | -145.4 | x | x | x | 81.9* | 90.2*
Cc1ccc(C)c(N=Nc2ccc(O)c3ncccc23)c1 | 61.3* | -103.2 | 85.8* | 63.6* | 66.9* | 78.3* | 65.5*
CC(=O)O[C@@H]1[C@H](Oc2c(O)c(C)c3c4c2[C@H](C)CC[C@H]4[C@H](C)C[C@@H]3C=C(C)C)O[C@@H](C)[C@@H](O)[C@H]1O | x | x | 8.0 | x | x | x | x
Cc1ccc2nc(-c3ccccc3NC(=O)CCC(=O)O)c(=O)[nH]c2c1 | 0.3 | -27.9 | -11.1 | -3.1 | 30.6 | -13.1 | x
Cc1ccc(-n2c(C)cc(/C=c3/sc4nc5ccccc5n4c3=O)c2C)cc1 | x | -57.0 | x | x | 7.3 | 55.7* | 19.2
COCCn1c(=N)c(C(=O)NCCc2ccc(OC)cc2)cc2c(=O)n3cccc(C)c3nc21 | -6.6 | -13.4 | -2.1 | -8.5 | 13.2 | -8.1 | x
CC1(C)CC(=O)C2=C(C1)OC(c1ccncc1)C(C#N)=C2N (stereo not drawn) | -4.9 | -8.8 | 20.2 | 8.6 | 7.6 | -5.9 | x
COc1cc(-c2noc(C)c2C(=O)N[C@@H](CO)Cc2ccccc2)cc(OC)c1OC | 1.6 | x | -10.9 | 9.2 | -1.4 | x | x
CCCCNC(=O)C1CCC(CNc2nc(=S)[nH]c3ccccc23)CC1 (stereo not drawn) | 7.8 | 18.0 | -29.2 | 7.7 | -4.9 | 4.9 | x
COCCN(C(=O)CNC(=O)c1ccco1)C(C(=O)NC1CCCC1)c1ccc(OC)cc1 (stereo not drawn) | -2.7 | 3.1 | -9.0 | 4.6 | -10.5 | -11.9 | x
COc1ccc([C@H]2/C=C\CN(S(=O)(=O)/C=C/c3ccccc3)[C@@H](C)C(=O)N2Cc2ccc(F)cc2)cc1 | -3.4 | 5.0 | 56.2 | 2.9 | 0.1 | -0.1 | x
O=C(N/N=C/c1ccc(OCC(=O)N2CCOCC2)cc1)c1ccccc1Cl | -2.2 | 32.7 | -3.0 | 0.3 | -4.3 | -5.1 | x
Cn1c(=O)n(C)c2cc(NS(C)(=O)=O)ccc21 | -1.9 | 7.7 | 5.6 | -2.9 | -1.2 | 8.4 | x
Cc1ccc(/C(O)=C/C(=O)C(=O)NNC(=O)C(O)(c2ccccc2)c2ccccc2)cc1 | -4.7 | 7.9 | -1.4 | 14.7 | -2.3 | -3.4 | x
O=C(CCSc1nc(-c2ccco2)cc(C(F)(F)F)n1)NCCN1CCOCC1 | -10.4 | 8.9 | 9.3 | 8.3 | -0.4 | -1.8 | x
CCOC(=O)c1ccc(NC(=O)Nc2ccon2)cc1 | 10.7 | -7.4 | -36.8 | 10.4 | 41.9 | 58.1* | 34.4
CCNC(=S)N(CCc1ccccc1C)Cc1cc2cc(OC)c(OC)cc2[nH]c1=O | 0.2 | -9.8 | 9.5 | -6.1 | 2.2 | -2.0 | x
Cc1cc2c(cc1C)C(c1ccccc1OC(C)C)CC(=O)N2 (stereo not drawn) | 1.0 | -76.3 | 4.4 | 10.0 | 1.6 | 52.3* | 35.5
Cc1cccc(N=Nc2ccc(O)c3ncccc23)c1 | 52.4* | -78.6 | 87.4* | 70.8* | -2.0 | 89.6* | 39.7
CCN(CC)c1ccc(/C=N/N=C(N)N)c(O)c1 | 11.3 | 15.9 | -11.2 | 25.4 | -2.2 | 76.6* | -5.6
Cc1ccccc1N1C(=O)C(Cl)=C(N2CCCCCC2)C1=O | -6.9 | -24.6 | -6.9 | 6.0 | 8.5 | -13.1 | x
CN1CCN(c2ccc(NC(=O)c3ccc(Cl)cc3)cn2)CC1 | 3.8 | -20.8 | -1.4 | -6.9 | 4.5 | -18.5 | x
SMILES | EBV LMP1 NFkB | 697 NFkB inh | Shn3 3UTR inh | TRPM1 prom inh | Gli-Sufu block | Jurkat NFkB inh | Jurkat NFkB conf
Cc1c(C)c2ccc(OCC(=O)Nc3ccccn3)c(C)c2oc1=O | -6.3 | 8.9 | 93.9* | 86.5* | 51.1 | 91.0* | 93.6*
O=C(Nc1nccs1)c1ccc2ccccc2c1 | -19.6 | -158.1 | -79.7 | -37.9 | -79.5 | -159.0 | -106.0
N=c1c(C(=O)NCCc2ccccc2)cc2c(=O)n3ccccc3nc2n1CCCN1CCOCC1 | -0.2 | -15.4 | 12.8 | -4.7 | 4.5 | 52.9* | 2.2
Cc1ccc(C)c(NC(=O)CN(C)C(=O)c2cccc(S(=O)(=O)N3CCCC3)c2)c1 | -5.4 | -5.8 | 16.4 | -19.8 | -1.5 | 6.6 | x
Cc1ccc(OCCCNCCO)c(Br)c1 | -7.5 | -8.0 | -45.4 | 23.1 | -0.9 | 80.7* | 35.0
COCCn1c(C)cc(C2=NNC(=Nc3ccccc3F)SC2)c1C | 64.3* | -26.7 | 67.4 | 66.8* | 33.9 | 68.9* | 87.7*
CC(C)NCC(O)c1ccc2ccccc2c1 (stereo not drawn) | -1.0 | 9.8 | -15.3 | -2.1 | 6.8 | -8.3 | x
CC(NCc1ccc(-c2ccccc2)cc1)C(O)c1ccccc1 (stereo not drawn) | 0.6 | -16.5 | 3.6 | 11.9 | 27.0 | 54.8* | 12.9
COc1ccc2[nH]c3c(C)c4ccncc4c(C)c3c2c1 | -11.2 | -141.6 | -45.1 | 95.3* | -26.9 | 52.0* | 3.6
COc1cc(NS(=O)(=O)c2ccc(NC(=O)COc3ccccc3C)cc2)nc(OC)n1 | -4.0 | 23.4 | 1.3 | -2.9 | 7.0 | 7.5 | x
COc1ccc2[nH]c3c(N4CCC(O)(c5cccc(C(F)(F)F)c5)CC4)ncnc3c2c1 | 29.9 | 0.4 | 24.4 | 34.8 | 25.0 | 50.8* | 23.1
CCC/C=N/NC(=O)CNC(=O)c1ccccc1Cl | 5.0 | 24.4 | 15.6 | 3.1 | -0.8 | 11.7 | x
CCOc1ccc(C(=O)N(CC)CC(=O)Nc2ccc3c(c2)OCCO3)cc1OCC | 0.7 | 8.7 | -2.2 | -6.3 | -9.8 | 2.6 | x
Cc1cccc(NC2=C(NC(=O)c3ccccc3)C(=O)c3ccccc3C2=O)c1 | -15.6 | -16.9 | -41.7 | u | 10.8 | -5.1 | x
CCS(=O)(=O)Nc1cccc(-c2ccc3nnc(-c4cccnc4)n3n2)c1 | -7.2 | 8.2 | 0.2 | 3.0 | 6.3 | -13.0 | x
Cc1ccc(-c2nc3cccnc3o2)cc1NC(=O)COc1ccc(Cl)cc1C | -24.0 | -3.5 | -1.6 | 6.0 | 3.9 | 10.3 | x
Cc1ccnc2c1ccc1c(C)ccnc12 | 83.7* | -26.6 | 89.7* | 77.4* | 90.8* | 76.3* | 74.7*
COc1ccccc1NC(=O)CCC(=O)Nc1cc(OC)c(NC(=O)c2cccs2)cc1OC | -9.9 | -15.3 | 9.6 | 14.3 | -22.5 | -12.6 | x
Cn1c(=O)cc(SCC(=O)N2CCN(Cc3ccc4c(c3)OCO4)CC2)c2ccccc21 | 4.6 | 11.7 | 14.3 | 19.9 | 12.7 | 0.7 | x
Cc1ccnc2c1ccc1cccnc12 | 80.2* | -14.1 | 92.1* | 78.9* | 92.3* | 69.3* | 63.8*
O=C(CCNC(=O)c1ccc(Cl)cc1)Nc1ccc(F)cc1F | 2.4 | -15.4 | 2.8 | 0.3 | 6.7 | -3.0 | x
C=CC[n+]1c(/C=C2\C=Cc3cc(C)ccc3N2CC)ccc2ccccc21 | 45.4* | 32.0 | 93.5* | 78.2* | 89.8* | 78.2* | 27.9
Cc1ccc(N2C(=O)c3cccc4c(N)ccc(c34)C2=O)c2cccnc12 | -12.6 | -212.8 | -8.7 | x | 41.0 | 75.2* | 42.6
